Screening results as filed in PubChem.
AID504770: growth inhibitors of E. coli YBA685 in a screen for V. cholerae RctB (chromosome II replication) inhibitors. E. coli YBA685 rctB-dependent plasmid, OD600 growth, 3 h; stronger effect = lower value. z-score (no concentration beside the values). 130,000 tested, 0.27% active. AID 504770; in the data active means z-score below about -2, passing the limit was not always enough
CapD inh: inhibitors of Bacillus anthracis CapD enzyme; purified CapD enzyme, fluorescence intensity read-out; stronger effect = lower value; z-score (test concentration not listed); 140,000 tested, 0.23% active; in the data active means z-score mostly below about -2.9, no sharp cut-off; inactive means mostly above about -1.9
* = called active by the depositor; / = no result given. Rows were chosen to be rich in hits. Some 0.34% of all compounds tested hit in one or more screens of this group.

SMILES | AID504770 | CapD inh
O=C1C=CC(=O)c2c(Cl)ccc(Cl)c21 | -2.05* | -0.755
O=C(Nc1ccccc1)c1cc(Cl)ccc1O | -2.65* | 42.5
CN1C(=O)C(=C/C=C/c2ccccc2)C(=O)N(C)C1=O | 1.05 | /
O=C(NCc1cccs1)c1cc(-c2ccco2)on1 | 1.5 | 0.18
CCOC(=O)Oc1c(Cl)cc2oc(=O)sc2c1Br | -0.85 | -5.26*
CCOc1ccccc1C(=O)Nc1ccccc1 | -0.9 | /
O=C(c1cnn(-c2ccccc2)n1)N1CCCN(S(=O)(=O)c2ccc(F)cc2)CC1 | 0.25 | /
CCn1c2ccccc2c2cc(CN3CCC(NS(=O)(=O)c4ccccc4F)C3)ccc21 (configuration not stated) | / | 15.1
CCOC(=O)c1cn2c3c(c(F)c(F)cc3c1=O)OCC2C (configuration not stated) | 0.3 | /
Cc1ccc(/C(N)=N/OC(=O)Oc2ccccc2)cc1 | 0.5 | -0.01
CC(C)=C(C#N)c1nc2ccccc2s1 | -0.25 | /
O=C1c2cccc(Cl)c2C(=O)c2cccc(Cl)c21 | / | -0.22
CC(C)CCOc1ccc(C(=O)C(CN2CCOCC2)c2ccccc2)cc1 (configuration not stated) | -0.45 | -0.055
O=C(Nc1ccc(-c2noc(COc3ccc(Br)cc3)n2)cc1)c1cccs1 | / | -0.075
CCOC(=O)c1[nH]c(I)c(C(=O)OCC)c1C | 1.4 | -0.305
COc1ccc(OC)c(NC(=O)CSc2nc3ccccc3c(=O)n2NC(=O)CCc2c[nH]c3ccccc23)c1 | / | -0.815
CS(=O)(=O)c1cc(C#N)c(=O)[nH]c1-c1cccc(F)c1 | / | -0.55
Nc1cc(-c2ccc(Br)cc2)no1 | -0.15 | 0.75
N=C1S/C(=C/c2ccco2)C(=O)N1c1nccs1 | 0.05 | -4.33*
O=C(Nc1c[nH]c(=O)[nH]c1=O)NC1CCCC1 | -0.6 | -0.12
N#CC(C#N)CC(=O)c1ccc(Cl)cc1 | -0.9 | 16.8
O=C(O)C1C2C=CC(C2)C1C(=O)Nc1cc(Cl)cc(Cl)c1 (configuration not stated) | 1.1 | -0.655
COc1ccc(CCN(Cc2nc3ccccc3c(=O)[nH]2)C(=O)C(C)C)cc1 | 0 | /
O=C(Cn1cnc2c(nnn2Cc2ccc(Cl)cc2)c1=O)NC1CCCC1 | 0.4 | -0.755
CCN1CCN(CCCNC(=O)c2cc3cc4ccc(Cl)cc4nc3o2)CC1 | -2.3* | 0.455
SMILES | AID504770 | CapD inh
NC(=O)COC(=O)c1n[nH]c2ccccc12 | -3.5* | /
CC1CCc2c(nc3nc[nH]n3c2=O)C1 (configuration not stated) | -0.2 | /
Cc1nnn(C23CC4CC(CC(C(=O)Nc5ccc(Br)cc5)(C4)C2)C3)n1 | 2.1 | -0.755
N=C1S/C(=C\c2ccc(-c3ccccc3F)o2)C(=O)N1c1nccs1 | / | -1.15
O=c1[nH]nc(-c2ccco2)o1 | -0.7 | /
O=C1CSCC(=O)N1c1ccc(Cl)cc1 | -0.7 | -0.47
CCn1cc(C(=O)O)c(=O)c2ccc(C)nc21 | -0.45 | -0.345
O=C(c1ccccc1)c1cccs1 | 1.2 | /
COCCNC(=S)c1ccc(N(C)C)cc1 | -0.35 | -4.89*
CC(C)c1ccccc1NC(=O)C1CCCCC1 | -0.9 | 0.275
Cc1c(Cl)sn(-c2ccc(Cl)cc2)c1=O | -5.75* | 0.23
O=C(CSc1cn(Cc2ccccc2)c2ccccc12)N1CCCC1 | 0.3 | 0.055
COc1ccc(-n2nc(C(=O)N(C)Cc3ccccc3)c3c4ccccc4n(C)c3c2=O)cc1 | -0.35 | 0.72
Cc1ccc(C)n1-c1ccc(C(=O)O)c(C(=O)O)c1 | 1.15 | -8.41*
N#CC1(C#N)C2C=CC(C2)C1(C#N)C#N | -5.95* | 0.765
CCC(=O)NC(c1c(C)[nH]n(-c2ccccc2)c1=O)(C(F)(F)F)C(F)(F)F | -3.25* | -0.055
Cc1cccc(N2C(N)=C(C#N)C(c3cc(C)ccc3C)C3=C2CCCC3=O)c1 (configuration not stated) | 1.8 | -0.51
CCc1ccc2c(c1)S(=O)(=O)C(C(F)(F)F)CO2 (configuration not stated) | 2.45 | -6.58*
Cc1ccc(C)n1-c1sccc1C(=O)CC#N | -0.7 | 0.39
O=C(O)COc1ccccc1/C=C1/SC(=S)N(c2cccnc2)C1=O | -0.1 | -3.98*
O=C1CC(=O)c2ccc3c4c(ccc1c24)C(=O)CC3=O | -0.1 | -5.06*
COC(=O)c1c(CC=C(C)C)c(C)nc2ccccc12 | 0.15 | -0.24
CC(C)OC(=O)/C(C#N)=C/c1c[nH]c2ccccc12 | -0.25 | /
CCCNC(=O)Cn1nc(C)c2sc3ccccc3c2c1=O | 0.05 | -5.81*
OC1(c2ccc(Cl)cc2)CCN(Cc2cn[nH]c2-c2ccccc2)CC1 | -1.1 | -2.34*
O=C(Nc1nccs1)c1cccc(Cl)c1 | -0.8 | -0.99
CCOC(=O)c1coc2c(F)c(F)c(F)cc2c1=O | 0.4 | -11.5*
CCn1c(SCC(=O)NCc2ccccc2)nc2c([nH]c3ccccc32)c1=O | 1.25 | /
CN1C(=O)/C(=c2/[nH][nH]c(=O)/c2=C\C=C\c2ccccc2)C(=O)c2ccccc21 | 1.8 | -5.16*
